In PubChem BioAssay one finds composite z-score and z-score data, which are given here for five compounds.

Activity calls are given as the source filed them. Unless noted, no rule for the calls is given here.

A short description of test [1]: compounds binding Alexa647 anti-His antibody – biochemical, small-molecule microarray, 635 nm fluorescence, artefact control for SMM control protein annotation, primary screen (AID 1128).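 Also: score merges feature fluorescence with signal-to-noise for each printed compound spot.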 As to conditions: higher = more signal.
Test [2] has as its system Human papillomavirus type 1a E7 protein (residues 1-88). Kind of test: HPV1a E7 small-molecule binders, primary screen, biochemical, small-molecule microarray, residues 1-88, 635 nm (AID 1129). To be noted: small-molecule microarray binding, fluorescence 635 nm; higher = more signal.
Test [3] deals with Focal adhesion kinase 1 (Homo sapiens) (UniProt Q05397). Briefly: PTK2 protein binding on printed compound slides – biochemical, small-molecule microarray, 635/667 nm fluorescence, BSA, DTT, primary screen (AID 1130).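 Also: composite of spot emission at 667 nm and signal to noise over triplicate slides.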 To be noted: 635 nm fluorescence, higher = more signal.
Focal adhesion kinase 1 (Homo sapiens), sequence (Q05397 whole entry, looked up): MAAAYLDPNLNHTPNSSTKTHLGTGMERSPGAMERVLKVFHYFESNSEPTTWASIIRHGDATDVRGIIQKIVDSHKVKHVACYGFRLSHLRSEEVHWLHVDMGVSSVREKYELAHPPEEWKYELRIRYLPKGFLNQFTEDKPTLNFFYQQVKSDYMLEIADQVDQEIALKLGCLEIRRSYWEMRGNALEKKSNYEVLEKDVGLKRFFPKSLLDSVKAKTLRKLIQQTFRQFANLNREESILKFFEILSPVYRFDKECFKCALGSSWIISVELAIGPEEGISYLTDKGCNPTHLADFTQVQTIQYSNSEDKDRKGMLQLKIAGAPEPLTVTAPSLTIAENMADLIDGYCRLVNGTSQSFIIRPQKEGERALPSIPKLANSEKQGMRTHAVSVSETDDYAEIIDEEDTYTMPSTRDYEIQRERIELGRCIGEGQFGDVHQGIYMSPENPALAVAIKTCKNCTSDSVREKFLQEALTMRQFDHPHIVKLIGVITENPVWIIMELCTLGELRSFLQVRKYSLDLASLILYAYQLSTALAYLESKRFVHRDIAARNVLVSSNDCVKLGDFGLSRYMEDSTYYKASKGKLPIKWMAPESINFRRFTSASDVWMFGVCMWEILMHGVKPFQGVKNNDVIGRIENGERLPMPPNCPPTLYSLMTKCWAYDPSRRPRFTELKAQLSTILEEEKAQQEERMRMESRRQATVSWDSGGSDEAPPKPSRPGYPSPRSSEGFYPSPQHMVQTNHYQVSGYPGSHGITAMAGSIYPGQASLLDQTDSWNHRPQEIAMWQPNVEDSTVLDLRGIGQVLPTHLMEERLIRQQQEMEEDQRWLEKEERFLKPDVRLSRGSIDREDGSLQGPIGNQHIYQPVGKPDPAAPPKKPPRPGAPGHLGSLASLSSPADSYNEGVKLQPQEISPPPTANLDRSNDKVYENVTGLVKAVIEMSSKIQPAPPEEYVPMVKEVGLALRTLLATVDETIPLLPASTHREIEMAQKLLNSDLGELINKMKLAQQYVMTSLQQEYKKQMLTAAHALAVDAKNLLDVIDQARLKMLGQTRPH
The subject of test [4] is Fibrinogen (Alexa647-labelled). Briefly: Alexa647-fibrinogen binding to printed small molecules – biochemical, small-molecule microarray, 635/667 nm fluorescence, artefact control for SMM control-protein annotation, profiling panel (AID 1131).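 Also: z-score merges 667 nm fluorescence with per-spot signal-to-noise over triplicate slides.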 To be noted: fibrinogen-A647 binding fluorescence, higher = more signal.
Test [5] concerns the target Follistatin (Homo sapiens) (UniProt P19883). Briefly: FST protein binding to printed compounds – biochemical, small-molecule microarray, 635/667 nm fluorescence, primary screen (AID 1132). To be noted: 635 nm fluorescence, higher = more signal.
For test [6], the target named is Fibroblast growth factor 2 (Homo sapiens) (UniProt P09038). Kind of test: basic fibroblast growth factor binding to printed compounds – biochemical, small-molecule microarray, 635/667 nm fluorescence, primary screen (AID 1133). As to conditions: FGF2, fluorescence 635/667, higher = more signal.
Fibroblast growth factor 2 (Homo sapiens), sequence (P09038 whole entry, looked up): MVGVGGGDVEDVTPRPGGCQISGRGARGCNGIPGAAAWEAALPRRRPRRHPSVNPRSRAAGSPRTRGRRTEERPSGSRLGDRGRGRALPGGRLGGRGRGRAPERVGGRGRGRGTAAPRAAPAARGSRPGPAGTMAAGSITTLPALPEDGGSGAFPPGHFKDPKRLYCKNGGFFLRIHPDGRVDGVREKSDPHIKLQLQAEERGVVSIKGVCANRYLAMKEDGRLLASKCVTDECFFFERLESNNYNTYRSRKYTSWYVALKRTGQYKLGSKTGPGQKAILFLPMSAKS
Test [7] can be described thus: JC-1 mitochondrial potential readout, lung cancer cells – cell-based, A549, JC-1 fluorescence, basal, 24 h, 100 nL, profiling panel (AID 1138).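 Also: A549 lung adenocarcinoma cells under basal conditions with no added stimulus; test concentration not given here.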 As to conditions: higher = more signal.
For test [8], the system named is Lefty1. Kind of test: Lefty1 protein binding to printed compounds – biochemical, small-molecule microarray, 635/667 nm fluorescence, primary screen (AID 1139). To be noted: fluorescence 635/667, higher = more signal.
Test [9] has as its system wheat germ agglutinin (Triticum aestivum), Alexa647-labelled. Briefly: Alexa647-WGA lectin binding to printed small molecules – biochemical, small-molecule microarray, 635/667 nm fluorescence, artefact control for SMM control-protein annotation, profiling panel (AID 1140).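 Also: score merges 667 nm feature emission with signal to noise over triplicate slides.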 As to conditions: WGA-A647 binding, 635 nm fluorescence, higher = more signal.
The target of test [10] is Luciferin 4-monooxygenase (Photinus pyralis) (UniProt P08659). Briefly: inhibition of purified Photinus pyralis luciferase – biochemical, luminescence, purified enzyme, 2006 set, primary screen (AID 1141).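 Also: cell-free assay with purified firefly luciferase at 100 ng per well in PBS; test concentration not given here.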 To be noted: purified firefly luciferase, SteadyGlo luminescence, 30 min; higher = more signal, called active from +8 up or from −8 down.
Luciferin 4-monooxygenase (Photinus pyralis), sequence (P08659 whole entry, looked up): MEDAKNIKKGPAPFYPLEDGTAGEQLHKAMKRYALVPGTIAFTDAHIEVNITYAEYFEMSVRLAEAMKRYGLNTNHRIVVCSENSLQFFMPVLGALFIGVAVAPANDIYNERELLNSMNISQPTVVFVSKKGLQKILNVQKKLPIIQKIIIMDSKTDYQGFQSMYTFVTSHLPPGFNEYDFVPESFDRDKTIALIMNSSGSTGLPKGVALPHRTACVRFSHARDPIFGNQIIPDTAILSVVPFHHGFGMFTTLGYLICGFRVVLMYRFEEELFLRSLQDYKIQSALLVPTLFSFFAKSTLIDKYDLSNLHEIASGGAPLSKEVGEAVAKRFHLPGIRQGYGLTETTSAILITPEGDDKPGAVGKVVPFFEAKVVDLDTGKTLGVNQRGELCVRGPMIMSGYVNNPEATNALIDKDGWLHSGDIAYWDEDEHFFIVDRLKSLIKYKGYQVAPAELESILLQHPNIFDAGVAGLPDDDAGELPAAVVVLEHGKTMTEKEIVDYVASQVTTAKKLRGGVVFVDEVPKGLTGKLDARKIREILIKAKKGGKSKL
For test [11], the system named is Wnt5a (protein binding on small-molecule microarray). Briefly: small molecules binding Wnt5a protein – biophysical, small-molecule microarray, 635/667 nm fluorescence, primary screen (AID 1142).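 Also: fluorescence read at 667 nm with signal to noise per printed feature.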 To be noted: 635 nm fluorescence, higher = more signal.
The nature of test [12]: ATP-based viability of Huh7 replicon cells – cell-based, CellTiter-Glo luminescence, basal, 48 h, cytotoxicity control for HCV replication inhibitor project, primary screen (AID 1143).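 Also: Huh7 hepatoma cells carrying a hepatitis C replication reporter with no stimulus; test concentration not given here.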 As to conditions: higher = more signal, called active from +8 up or from −8 down. For orientation: A replicon is a self-replicating genome or part of one, used to study replication in cells.
Test [13] is described as follows: Pseudomonas biofilm growth suppression – PAO1 strain, BacTiter-Glo luminescence, LB-PBS, primary screen (AID 1144). As to conditions: P. aeruginosa PAO1 biofilm, 12 h, higher = more signal.
The nature of test [14]: basal CRE-LacZ reporter activity in PC12 – cell-based, unstimulated, primary screen (AID 1145). As to conditions: no forskolin, luminescence, 4.5 h, higher = more signal, called active from +8 up or from −8 down.
Test [15] can be described thus: forskolin-driven CRE-LacZ activity in PC12 – cell-based, CRE-LacZ reporter, forskolin-stimulated, primary screen (AID 1146).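 Also: PC12 cells with 6xCRE LacZ reporter stimulated by forskolin 10 µM; beta-galactosidase reporter signal reflecting CREB driven transcription.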 As to conditions: luminescence, 4.5 h, higher = more signal, called active from +8 up or from −8 down.
In test [16] the target is Streptavidin (Streptomyces avidinii) (UniProt P22629). Kind of test: compounds binding control protein streptavidin – biophysical, small-molecule microarray, 635/667 nm fluorescence, artefact control for SMM compound annotation, primary screen (AID 1147).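 Also: signal reflects streptavidin binding to arrayed compounds as a control protein.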 To be noted: higher = more signal.
Streptavidin (Streptomyces avidinii), sequence (P22629 whole entry, looked up): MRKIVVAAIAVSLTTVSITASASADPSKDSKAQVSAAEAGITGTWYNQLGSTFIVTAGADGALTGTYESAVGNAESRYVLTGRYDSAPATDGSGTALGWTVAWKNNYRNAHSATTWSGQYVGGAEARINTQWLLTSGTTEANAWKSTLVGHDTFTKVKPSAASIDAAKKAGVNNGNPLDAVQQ
The nature of test [17]: probe aInhba binding on compound microarray – biochemical, small-molecule microarray, 635/667 nm fluorescence, primary screen (AID 1148).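 Also: score merges 667nm spot fluorescence with signal-to-noise for antibody binding to printed compounds.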 As to conditions: higher = more signal.
The target in test [18] is Torsin-1A (Homo sapiens) (UniProt O14656). Briefly: TOR1A wild-type binding on microarray – cell lysate, small-molecule microarray, lysate, 635/667 nm, primary screen (AID 1149). As to conditions: COS7 hTOR1A-WT lysate, 635 nm fluorescence, higher = more signal.
Torsin-1A (Homo sapiens), sequence (O14656 whole entry, looked up): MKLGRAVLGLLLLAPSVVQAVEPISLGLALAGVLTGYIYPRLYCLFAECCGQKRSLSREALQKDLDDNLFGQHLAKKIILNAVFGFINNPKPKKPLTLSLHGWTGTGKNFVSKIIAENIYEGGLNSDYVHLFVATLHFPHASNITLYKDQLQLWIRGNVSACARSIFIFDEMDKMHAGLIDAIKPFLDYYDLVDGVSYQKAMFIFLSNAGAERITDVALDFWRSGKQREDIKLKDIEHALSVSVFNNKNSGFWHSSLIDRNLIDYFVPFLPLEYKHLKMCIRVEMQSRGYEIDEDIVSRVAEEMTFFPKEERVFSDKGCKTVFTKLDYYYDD
For test [19] the target is unchanged. Briefly: torsin A mutant lysate binding on microarrays – cell lysate, small-molecule microarray, COS7 lysate, 635/667 nm fluorescence, primary screen (AID 1150).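 Also: score pools 667 nm emission and signal to noise measuring lysate protein binding.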 To be noted: COS7 hTOR1A mutant lysate, 635 nm fluorescence, higher = more signal.
In test [20] the test system is Sonic hedgehog protein (Shh). Briefly: Sonic hedgehog microarray binding compounds – biochemical, small-molecule microarray, 635/667 nm fluorescence, primary screen (AID 1151).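 Also: Shh protein binding to compounds spotted on small-molecule microarray slides; score combines spot fluorescence intensity with signal-to-noise across triplicate slides.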 To be noted: 635 nm fluorescence, higher = more signal.

Follistatin (Homo sapiens), sequence (P19883 whole entry, looked up): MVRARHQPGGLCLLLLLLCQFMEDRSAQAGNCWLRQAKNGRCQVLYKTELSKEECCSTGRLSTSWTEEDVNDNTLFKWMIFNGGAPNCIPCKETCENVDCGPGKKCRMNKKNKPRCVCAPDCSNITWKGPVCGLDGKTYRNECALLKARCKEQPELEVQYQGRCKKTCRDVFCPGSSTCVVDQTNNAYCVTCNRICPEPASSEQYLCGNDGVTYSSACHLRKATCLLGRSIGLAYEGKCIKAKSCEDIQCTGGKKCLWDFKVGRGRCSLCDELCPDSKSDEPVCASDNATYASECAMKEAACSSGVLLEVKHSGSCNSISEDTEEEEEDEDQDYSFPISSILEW

Regarding `CC(C)C[C@@H]1NC(=O)C([C@@H](C)OCc2ccccc2)NC(=O)[C@@]23C(=O)N[C@@H](Cc4ccccc4)C2[C@H](C)[C@@]2(C)O[C@H]2C3/C=C/CC/C=C/CNC1=O` (stereo not given in full), the composite z-score in [1] is 0.48; in test [2], 0.809; in test [3] it was 0.87; in test [4], -0.209; in test [5], 0.761; in test [6], 1.11. The composite z-score in [8] was 0.659; in test [9], 0.503; in test [11], 0.237; in test [16], 0.264; in test [17], -0.206; in test [18], -0.608. Also, the composite z-score was 0.32 in test [19] and 1.07 in test [20]. The z-score is 0.728 in [7]; 0.533 (inactive) in test [10]; -4.9 (inactive) in test [12]; -0.469 (inactive) in test [13]; 1.76 (inactive) in [14]; -1.52 (inactive) in test [15].

For `COCCCNC(=O)[C@@]1(Sc2ccc(C)cc2)CC(=O)N(C2CCCCC2)[C@@H]1c1ccc(CO)cc1I`, the composite z-score in test [1] is 1.74; in [2], 1.18; in [3], 0.737; in [4], 0.922; in test [5] it was 1.09; in test [6], 0.659. The composite z-score in test [8] stood at 0.136; in [9], 0.814; in test [11] it was 0.0699; in test [16], 0.404; in test [17], 0.541; in test [18] it was 0.0619. The composite z-score in test [19] was found to be 0.401; in test [20], 0.993. For the same compound, the z-score in test [7] is 0.816; in [10] it was 0.235 (inactive); in [12], -1.41 (inactive); in [13] it was 0.134 (inactive); in test [14] it was -0.258 (inactive); in [15], 1.17 (inactive).

With `COC(=O)c1ccc([C@H](NC(=O)c2ccccc2)[C@]2(C)C[C@H]2C2CCCCC2)cc1`, the composite z-score was 0.494 in [1]; 1.18 in test [2]; 0.591 in test [3]; 0.707 in test [4]; 0.412 in test [5]; -0.639 in [6]. Further, the composite z-score was -0.41 in [8]; 1.21 in [9]; 0.0477 in test [11]; 1.08 in test [16]; 0.166 in [17]; -0.435 in test [18]. For the same compound, the composite z-score in test [19] was 0.266; in test [20], -0.999. For the same compound, the z-score in [7] is 0.85; in [10] it was 1.51 (inactive); in [12], -1.78 (inactive); in test [13], -0.718 (inactive); in test [14], 0.394 (inactive); in test [15], 1.28 (inactive).

With `COc1ccc(NC(=O)O[C@H]2[C@H](OC(=O)Nc3ccc4c(c3)OCO4)[C@H](OC(=O)Nc3ccc4c(c3)OCO4)[C@@H](OC)O[C@@H]2CO)cc1`, the composite z-score in test [1] worked out at 1.45; in test [2], 1.25; in test [3], 0.216; in test [4], 0.362; in test [5], 1.29; in test [6], 0.319. Also, the composite z-score is 0.293 in test [8]; 0.8 in [9]; 0.0873 in test [11]; -0.0821 in test [16]; -0.0131 in test [17]; 0.207 in [18]. The composite z-score in [19] was determined as 1.91; in [20], 0.725. Also, the z-score in [7] was 0.0258; in [10], -6.52 (inactive); in [12], -2.42 (inactive); in test [13], 0.883 (inactive); in [14], 0.456 (inactive); in test [15], -0.92 (inactive).

Regarding `[N-]=[N+]=NCc1ccccc1C[C@]1(C(=O)N2CCOCC2)N=C(c2ccc(OCCCO)cc2)O[C@H]1c1ccccc1CN=[N+]=[N-]`, the composite z-score in test [1] stood at 2.97; in [2] it was 1.25; in [3], 0.681; in test [4], 0.963; in test [5] it was 1.3; in [6], 1.92. Further, the composite z-score was -0.232 in test [8]; 1 in [9]; 1.42 in test [11]; 1.24 in test [16]; 1.28 in test [17]; 0.3 in [18]. The composite z-score in test [19] is 0.863; in test [20] it was -0.0561. The z-score was 1.68 in test [7]; -1.25 (inactive) in test [10]; -3.43 (inactive) in test [12]; -0.52 (inactive) in test [13]; 0.778 (inactive) in test [14]; -1.32 (inactive) in test [15].
